DT40 TDP1 no CPT = qHTS for Inhibitors of human tyrosyl-DNA phosphodiesterase 1 (TDP1): qHTS in cells in absence of CPT; DT40 Tdp1-/- hTDP1 cells, no CPT, ATP luminescence, 48 h; Potency, µM (doses to about 46.2 µM), inactives show top-dose activity change, negative = growth inhibition, actives largely listed as inhibitors; 420,000 compounds, 15% hits; AID 686978, 2013; note: % is set by controls: 0 for no effect and ±100 for the full control effect; nearly all actives have a fitted effect of over 55% in size
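A cellular qHTS used chicken DT40 cells lacking endogenous Tdp1 but carrying stably transfected human TDP1. Compounds were applied without camptothecin, and cell growth kinetics were judged by ATP-dependent luminescence after ≥48 hr.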
ClpP mod = qHTS Assay for Activators of ClpP | ATP-dependent Clp protease proteolytic subunit (Bacillus subtilis (strain 168)), P80244 | purified B. subtilis ClpP, FRET peptide cleavage, 20 min | Potency, µM (top dose mostly 57.5 µM), for inactives: at the highest dose activity change, negative = active | 340,000 compounds, 1.9% hits; active = well fitted falling curve with a large enough effect; inconclusive = small, poorly fitted or top-dose-only effect; inactive = no such curve, though single readings can be large or run the other way; note: the source files actives as falling curves though it sought activators and does not explain the sign; nearly all actives have a fitted effect of over 65% in size
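Buffer: 100 mM Tris/HCl pH8, 100 mM KCl, 0.05% low protease BSA, 2.5% glycerol, 0.01% Tween-20. ClpP 10 microg/mL final; 20 min RT; delta FRET normalized to ADEP and DMSO controls.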
TDP1 block = TDP1 (human) enzyme inhibition; Potency, µM (series often up to 130 µM), inactives show at the highest dose activity change, negative = inhibition, actives largely listed as inhibitors; Q9NUW8; 350,000 compounds, 0.28% hits; recombinant TDP1, AlphaScreen DNA substrate cleavage; note: % is set by controls: 0 for no effect and ±100 for the full control effect; nearly all actives have a fitted effect of over 40% in size
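E. coli-derived human Tdp1, 1 nM final. Cpd preinc 15 min RT; substrate 15 nM final, 5 min RT; AS bead mix 10 ug/ml final, 10 min RT. Signal loss = tyrosine-FITC cleavage. No-enzyme wells = max signal.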
DT40 TDP1 CPT = DT40-hTDP1 cell growth loss with CPT; chicken DT40 Tdp1-/-;hTDP1 cells + 20 nM CPT, ATP luminescence, 48 h; 420,000 compounds, 12% hits; Potency, µM (doses to about 46.2 µM), for inactives: at the top dose activity change, negative = growth inhibition, most hits filed as inhibitors; note: % is set by controls: 0 for no effect and ±100 for the full control effect; nearly all actives have a fitted effect of over 55% in size
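Chicken DT40 Tdp1-/- cells complemented with human TDP1, 400 cells/well, exposed to compounds plus 20 nM camptothecin for at least 48 h at 37 C; viability read as ATP content by CellTiter-Glo luminescence.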
Starred values were filed as active, the others as inactive; ? = inconclusive; · = no result shown; ! = not active in a repeat; [ ] = dose if it differs, or a comment. Only some compounds are listed: those with a hit (about 17% of all), similar ones and a draw of the others. Unless noted, calls come from the whole dose curve; as a rule, active = well fitted curve in the direction sought with a large enough effect; inconclusive = small, poorly fitted or top-dose-only effect, or another doubt; inactive = no such curve, though single readings can be large; an effect the other way counts as inactive or inconclusive. Potency is the fitted concentration of half-maximal effect.

SMILES | DT40 TDP1 no CPT | ClpP mod | TDP1 block | DT40 TDP1 CPT
Cc1cc(S(=O)(=O)NCCc2ccccc2)ccc1-n1cnnn1 | -25.3% | · | -13.4% | -25.4%
COc1cccc(NC(=O)C2(C)CCN2C(=O)CCc2ccc(Cl)cc2Cl)c1 (configuration not stated) | ? | 0.0% | · | ?
CCOc1ccc(C(=O)N/N=C(/C)C2C(=O)c3ccccc3C2=O)cc1 | 0.651µM* | 0.9% | 7.1% | 0.581µM*
CS(=O)(=O)Nc1cccc(-c2nc(N3CCNCC3)c3ccccc3n2)c1 | ? | · | 7.3%[56.1 µM] | ?
Cc1ccccc1CN1c2ccccc2-c2nc(SCC(=O)Nc3cc(F)ccc3F)ncc2S1(=O)=O | 10.3µM* | 4.4% | 2.6% | ?
Cc1nc2c(sc(=S)n2Cc2ccco2)c(=O)n1CC(=O)Nc1cc(F)ccc1F | ? | 2.6% | 6.5% | 11.6µM*
COc1ccc(OCC(=O)N(C)Cc2ccccc2)cc1 | -16.1% | -3.2% | 2.1% | 0.0%
COc1ccc(C(=O)c2cccc(C(=O)c3ccc(OC)c(C)c3)c2)cc1C | -21.6% | · | · | -17.7%
CC(C)CC(=O)OC(C)(C)[C@@H]1Cc2c(ccc3ccc(=O)oc23)O1 | ? | 3.5% | -6.8% | ?
Cc1ccc(NC(=O)CSc2nnc(-c3ccccn3)n2N)c(Br)c1 | -7.9% | · | 7.1% | -0.7%
COc1ccc(-c2cccc(C3CC=CC4C3C(=O)N(Cc3ccccc3)C4c3ccc(OC)c(Cl)c3)c2)cc1 (configuration not stated) | 13µM* | -4.6% | 1.2% | 20.6µM*
CN1CCc2c(n(CC(O)CN3CCN(CCO)CC3)c3ccccc23)C1=O (configuration not stated) | -4.9% | 4.3% | -2.5% | -6.9%
N#Cc1nc(N2CCCC2)nc(N2CCCC2)n1 | 14.1µM* | 0.1% | -1.0% | 12.6µM*
COc1cc(C(=O)N2CCN(c3ccccn3)CC2)cc(OC)c1OC | -9.8% | · | · | -21.5%
COc1ccc(-c2csc(NC(=O)c3c(C)noc3C)n2)cc1OC | 14.6µM* | -1.3% | · | 20.6µM*
CCOC(=O)c1c(NC(=O)COc2cccc3c2CCN(C)C3=O)sc2c1CCC2 | 9.2µM* | -28.8% | 1.1% | 13µM*
CCN1C(=NCCc2cccs2)N[C@@H](c2cccs2)C(C(=O)OC)=C1C | 20.6µM* | -1.4% | · | 6.51µM*
CC1(C(=O)Nc2cccnc2)Cc2c(-c3ccc4c(c3)OCO4)ccnc2O1 (configuration not stated) | ? | 4.2% | · | -76.2%
Cc1cccn2c(=O)nc(SCC(=O)c3ccccc3)nc12 | -19.7% | -13.7% | · | 7.0%
COc1ccccc1C(=O)Nc1nc2nc(C)c(Cc3ccccc3)c(=O)n2[nH]1 | -12.0% | -2.8% | -2.3% | -18.2%
O=C(Nc1cccc(C(F)(F)F)c1)c1ccc2sc([C@H]3C[C@H](O)[C@@H](CO)O3)nc2c1 | 23.1µM* | -2.8% | · | ?
Nc1nc2[nH]c(=O)[nH]c2c(=O)[nH]1 | 6.7% | · | 11.7%[56.1 µM] | -10.5%
O=C(CSc1nc(-c2ccccc2)nc2c1Cc1ccccc1O2)Nc1ccccc1 | · | · | -2.0% | ·
O=C(C=Cc1ccccc1)c1ccc([N+](=O)[O-])cc1 | 18.4µM* | · | · | ?
CCC(C)CNC(=O)c1cccc(OC2CCN(CC(C)(C)C)CC2)c1 (configuration not stated) | 29.1µM* | · | · | ?
SMILES | DT40 TDP1 no CPT | ClpP mod | TDP1 block | DT40 TDP1 CPT
Cc1nc(N)nc(N)c1-c1ccc(Cl)c(Cl)c1 | 0.164µM* | 1.8% | · | 0.259µM*
O=C(COC(=O)Cc1ccc(Cl)cc1)Nc1ccc2[nH]c(=O)[nH]c2c1 | -9.4% | -1.8% | -12.6%[0.505 µM] | -4.7%
Cc1ccc(CSc2nc3c(c(=O)[nH]2)CCC3)cc1 | -3.6% | -0.9% | 1.4% | -7.0%
O=C(CSc1ccc(Cl)cc1)Nc1cccc(-c2nnc(-c3ccco3)o2)c1 | ? | ? | 0.0% | ?
O=C(c1ccc(CS(=O)c2ccccc2Cl)o1)N1CCN(c2cccc(Cl)c2)CC1 (configuration not stated) | 0.517µM* | -2.3% | 7.7% | 0.259µM*
COc1ccc(-n2c(=O)c3ccc(C(=O)NCc4ccc(C)cc4)cc3n(Cc3ccc(Cl)cc3)c2=O)cc1 | -8.9% | 0.5% | -2.3% | -5.9%
O=C(NCCc1csc(-c2ccc(F)cc2)n1)c1c(F)cccc1Cl | ? | -6.2% | 0.6% | 23.1µM*
O=C1NNC(=O)C1c1ccccc1 | 1.2% | -0.5% | · | -0.8%
CC(C)CC(=O)NC(NC(=S)Nc1sc2c(c1C#N)CCCC2)C(Cl)(Cl)Cl (configuration not stated) | ? | -2.9% | 5.9% | 16.4µM*
COCCN(C(=O)CCCC(=O)Nc1ccccn1)C(C(=O)NC1CCCCC1)c1ccc(C)cc1 (configuration not stated) | ? | -0.5% | 2.0% | -21.7%
C=CCN(CC=C)C(=S)NC(=O)c1ccc(OC)c(Br)c1 | 5.8µM* | -1.4% | 5.9% | 11.6µM*
CCC(C)NCCOCCOc1ccc(Cl)c2ccccc12 (configuration not stated) | 18.4µM* | -4.8% | -3.7% | 9.2µM*
C/C=C1\COC(C(=O)NCCCN2CCCC2=O)(C(F)(F)F)C=C1C=C(C)C (configuration not stated) | 18.4µM* | -0.1% | 3.2% | 20.6µM*
COc1ccc(CNC(=O)CCc2nc3cccnc3n2Cc2ccc(OC)cc2)cc1 | -18.0% | -6.0% | 6.9% | -4.8%
Cc1cccc(C(=O)Nc2nnc(SCc3cc(=O)n4cccc(C)c4n3)s2)c1 | 1.7% | -6.8% | 5.4% | 5.9%
COc1ccc(Cn2nnnc2C(c2cc3ccc(OC)cc3[nH]c2=O)N2CCCCCC2)cc1 (configuration not stated) | 23.1µM* | ? | 4.2% | 16.4µM*
CCOc1ccc(NC(=O)CN(C)C(=O)CCCc2nc3ccccc3c(=O)[nH]2)cc1OCC | -2.1% | 15.8µM* | · | -9.7%

Assay outcomes from PubChem BioAssay.
